# Laboratory results taken from PubChem BioAssay (NCATS).
# Inconclusive results are not listed. Where a call stands in place of a potency, no number is given. Active and inactive are the calls of the source. Unless noted, the call rests on the fitted dose curve; in most records, active means well fitted curve in the direction sought with a large enough effect; inconclusive means small, poorly fitted or top-dose-only effect, or another doubt; inactive means no such curve, though single readings can be large; an effect the other way counts as inactive or inconclusive. Numbered stars: 1 amine (or outer) side, 2 acyl side, 3 side chain; on linkers, the order of the positions; unused ones are H or OH. Bridge positions count the residues as written; N and C are the ends. Square brackets hold non-standard residues; d marks the D form. Peptide text beside a SMILES is read from it. * marks the point of attachment. ξ: configuration not given here. ΔAla(E,3-NHCONH2) = NC(=O)N/C=C(/N)C(=O)O; X1 = NC1=NCCC(C(N[*:1])C(=O)[*:2])N1; ξβ3hOrn = NCCCC(N)CC(=O)*; Dap = NC[CH](N)C(=O)O
# Key:
# [1] = molecular target: Cytochrome P450 3A4 (Homo sapiens) (UniProt P08684); experiment: qHTS Assay for Inhibitors and Substrates of Cytochrome P450 3A4 (AID 884); further: nearly all actives have a fitted effect of over 50% in size; further: potency means the concentration at half of the fitted maximal effect
# Outline: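 Luminescent readout of luciferin produced by CYP3A4 (20 nM) dealkylation of Luciferin-PPXE, 25 uM (its KM). NADPH-driven reaction ran 60 min at RT after 10 min compound preincubation; data scaled to 57 uM ketoconazole as 100% inhibition.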
# [2] = Confirmation and Secondary Assay for Modulators of Hemoglobin Beta Chain Splicing at IVS2 654 locus (AID 910);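 further: HeLa cells stably carrying EGFP split by mutant beta-globin IVS2-654 intron; per-well total GFP intensity by laser scanning cytometry after 2-day treatment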
# Outline: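 Readout: per-well total peak green fluorescence (488 nm ex, 500–520 nm em) from objects 5–250 µm, reflecting correct splicing of an EGFP-654 reporter. Compounds were applied for 2 days at 37 °C to overnight-plated HeLa EGFP-654 cells; controls were DMSO and 500 nM IVS2-654 PNA.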
# [3] = Confirmation and Secondary Assay for Modulators of Hemoglobin Beta Chain Splicing at IVS2 705 locus (AID 930);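 further: HeLa cells stably expressing the EGFP-705 splicing reporter; GFP fluorescence per well restored by corrected splicing of the IVS2-705 intron in EGFP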
# Outline: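 Assay measures total GFP intensity per well in HeLa EGFP-705 cells after 2 days with compound; mis-splicing normally truncates EGFP, so fluorescence indicates corrected splicing.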
# [4] = qHTS Assay for Lipid Storage Modulators (AID 1519; calls by dose curve); settings: Drosophila S3 cells, BODIPY lipid droplet/cell ratio, laser cytometry, cells loaded with oleic acid; for activity change, negative = inhibition: at 57.5 µM (top of the series)
# Outline: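 Cells seeded at 5,000 per well were treated with compounds over a concentration series and loaded with oleic acid (400 uM, as added). Lipid droplet fluorescence (488 nm excitation, 500-530 nm channel) was read by laser-scanning cytometry and normalized to 20 uM Triacsin C.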
# [5] = molecular target: Ubiquitin carboxyl-terminal hydrolase 1 (Homo sapiens) (UniProt O94782); experiment: Inhibitors of USP1/UAF1: Pilot qHTS (AID 504865);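 further: rhodamine fluorescence freed from ubiquitin-rhodamine substrate followed over time; top concentration of the series differs between compounds; nearly all actives have a fitted effect of over 35% in size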
# Outline: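 USP1/UAF1 complex (1nM) preincubated with compound 15 min at room temperature, then Ub-Rho substrate (150nM final) added. Fluorescence read kinetically at 480/540 nm, 6 reads every 60 seconds. Buffer: 50mM HEPES pH 7.8, 0.5mM EDTA, 0.1 mg/ml BSA, 1mM TCEP, 0.01% Tween-20.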
# [6] = measured here: cell count channel max response
# [7] = measured here: lipid channel max response
# Chain of Cytochrome P450 3A4 (Homo sapiens) (P08684 whole entry, looked up): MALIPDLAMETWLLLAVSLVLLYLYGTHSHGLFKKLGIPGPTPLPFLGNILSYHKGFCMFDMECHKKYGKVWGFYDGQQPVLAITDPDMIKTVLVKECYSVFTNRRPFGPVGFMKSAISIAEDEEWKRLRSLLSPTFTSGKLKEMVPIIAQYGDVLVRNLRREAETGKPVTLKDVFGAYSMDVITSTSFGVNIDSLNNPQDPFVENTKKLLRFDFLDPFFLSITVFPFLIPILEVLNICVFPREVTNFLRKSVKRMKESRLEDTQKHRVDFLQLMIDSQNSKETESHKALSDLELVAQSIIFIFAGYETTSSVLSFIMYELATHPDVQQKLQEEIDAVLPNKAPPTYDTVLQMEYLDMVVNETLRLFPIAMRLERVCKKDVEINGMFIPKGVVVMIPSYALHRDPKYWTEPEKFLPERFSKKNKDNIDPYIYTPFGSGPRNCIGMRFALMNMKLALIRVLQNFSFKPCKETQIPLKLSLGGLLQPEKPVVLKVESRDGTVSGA
# Chain of Ubiquitin carboxyl-terminal hydrolase 1 (Homo sapiens) (O94782 whole entry, looked up): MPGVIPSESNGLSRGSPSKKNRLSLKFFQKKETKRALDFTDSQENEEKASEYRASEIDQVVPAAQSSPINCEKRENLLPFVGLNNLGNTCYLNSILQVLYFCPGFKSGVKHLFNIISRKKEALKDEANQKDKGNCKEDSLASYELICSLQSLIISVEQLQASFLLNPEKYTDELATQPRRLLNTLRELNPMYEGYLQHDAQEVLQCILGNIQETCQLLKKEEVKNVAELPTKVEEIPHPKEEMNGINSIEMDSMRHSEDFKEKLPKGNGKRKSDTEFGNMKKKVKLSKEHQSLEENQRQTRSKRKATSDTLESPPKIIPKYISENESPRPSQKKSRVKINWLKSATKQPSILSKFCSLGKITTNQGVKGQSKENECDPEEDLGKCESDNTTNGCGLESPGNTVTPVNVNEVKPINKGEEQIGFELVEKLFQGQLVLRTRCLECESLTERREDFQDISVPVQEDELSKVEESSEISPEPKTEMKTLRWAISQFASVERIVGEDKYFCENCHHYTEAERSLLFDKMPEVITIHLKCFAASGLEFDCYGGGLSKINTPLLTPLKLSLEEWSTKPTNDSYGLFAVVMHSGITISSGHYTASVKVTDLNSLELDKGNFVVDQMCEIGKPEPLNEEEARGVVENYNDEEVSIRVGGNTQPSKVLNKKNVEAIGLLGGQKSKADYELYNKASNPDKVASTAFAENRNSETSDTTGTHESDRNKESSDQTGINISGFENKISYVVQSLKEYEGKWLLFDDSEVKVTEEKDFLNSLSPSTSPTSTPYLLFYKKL
SMILES,Potency [1],Potency [2],Potency [3],"activity change, negative = inhibition [4]","max response [4, 6]","max response [4, 7]",Potency [5]
CC1CCC(C(C)C)[C@H](OC(=O)c2ccccc2)C1 (stereo not given in full),inactive,inactive,inactive,5.46% (inactive),10.9%,15.1%,inactive
COc1cc2c3cc1Oc1cc(ccc1O)CC1c4c(cc(OC)c(O)c4Oc4ccc(cc4)CC3N(C)CC2)CC[N+]1(C)C (stereo not given),inactive,inactive,inactive,4.12% (inactive),-2.85%,6.31%,inactive
Nc1ncnc2nc(Cl)[nH]c12,inactive,inactive,inactive,2.56% (inactive),-7.94%,-3%,inactive
COc1ccc(C2CC(=O)c3c(O)cc(O[C@H]4OC(COC5OC(C)C(O)C(O)[C@@H]5O)C(O)C(O)C4O)cc3O2)cc1O (stereo not given in full),inactive,inactive,inactive,-1.5% (inactive),1.58%,-1.01%,inactive
Cc1onc(-c2ccccc2)c1C(=O)NC1C(=O)N2C(C(=O)O)C(C)(C)S[C@@H]12 (stereo not given in full),inactive,inactive,inactive,9.92% (inactive),9.88%,24.8%,inactive
COc1cc(-c2coc3cc(OC)c(OC)c(OC)c3c2=O)cc(OC)c1OC,inactive,inactive,inactive,2.36% (inactive),17.7%,21.5%,inactive
CC1O[C@@H](O[C@H]2C(Oc3cc(O)c4c(c3)OC(c3ccc(O)cc3)CC4=O)OC(CO)C(O)C2O)C(O)C(O)C1O (stereo not given in full),inactive,inactive,inactive,6.1% (inactive),13%,21.6%,inactive
COc1ccc(C2OC3C(CO)OC(n4cnc5c(=O)[nH]c(N)nc54)C3O2)cc1 (stereo not given),inactive,inactive,inactive,1.28% (inactive),11.1%,13.1%,inactive
COc1cc(O)ccc1C(C)=O,inactive,inactive,inactive,7.68% (inactive),24.4%,34.1%,inactive
Nc1nc2c(nc(Sc3ccc(Cl)cc3)n2C2OC(CO)C(O)C2O)c(=O)[nH]1 (stereo not given),15.8 µM (active),inactive,inactive,5.03% (inactive),14.6%,19.6%,inactive
NC(CSCSCC(N)C(=O)O)C(=O)O (stereo not given),inactive,inactive,inactive,1.54% (inactive),7.28%,12.4%,inactive
NC(CCC(=O)NC(CCSC(CC(=O)O)C(=O)O)C(=O)NCC(=O)O)C(=O)O (stereo not given),inactive,inactive,inactive,6.92% (inactive),13.3%,21.2%,inactive
CC(CCC(=O)O)C1CCC2C3CC[C@@H]4CCCC[C@@]4(C)C3CC[C@@]12C (stereo not given in full),inactive,inactive,inactive,2.19% (inactive),13.8%,19%,inactive
CCC(C)C(NC)C(=O)O (stereo not given),inactive,inactive,inactive,5.09% (inactive),17.4%,24.1%,inactive
COc1ccc2c(=O)c(CC(=O)O)coc2c1,inactive,inactive,inactive,4.63% (inactive),9.56%,14.8%,inactive
CC(=O)NC(CC(=O)O)C(=O)NC(CCC(=O)O)C(=O)O (stereo not drawn) (Ac-Asp-Glu-OH; configuration not given here),inactive,inactive,inactive,4.52% (inactive),12.9%,18.5%,inactive
CON,inactive,inactive,inactive,4.31% (inactive),12.5%,21.6%,inactive
C[C@@H]1OC(OC2C(OC3CC[C@@]4(C)C5CC=C6C7CC(C)(C)CC[C@@]7(C(=O)O)CCC6(C)C5(C)CCC4[C@]3(C)CO)OCC(O)C2O)C(O)C(O)C1O (stereo not given in full),inactive,inactive,inactive,3.66% (inactive),9.24%,14.3%,inactive
O=C(O)C1CC(C2CCCCN2)CN2CCCCC12 (stereo not given),inactive,inactive,inactive,2.57% (inactive),-1.28%,1.78%,inactive
O=C(O)C1(O)CC(O)C(O)C(O)C1 (stereo not given),inactive,inactive,inactive,2.66% (inactive),9.62%,14.4%,inactive
CC(C)CCCC(C)C1CCC2C3CC=C4CC(O)CC[C@@]4(C)C3CC[C@@]12C (stereo not given in full),inactive,inactive,inactive,2.88% (inactive),-11.4%,-8.92%,inactive
COc1cccc(/C=C/C(=O)O)c1C(C)C,inactive,inactive,inactive,9.75% (inactive),13%,26.7%,inactive
CCCCC(=O)Oc1ccccc1C(=O)O,inactive,inactive,inactive,-0.236% (inactive),5.62%,5.3%,inactive
CCOC(=O)c1c(C)cc(O)c(C)c1O,inactive,inactive,inactive,6.04% (inactive),15.9%,23.2%,inactive
NCCC(=O)N[C@H](Cc1cnc[nH]1)C(=O)O,inactive,inactive,inactive,4.17% (inactive),11.4%,10.9%,inactive

SMILES,Potency [1],Potency [2],Potency [3],"activity change, negative = inhibition [4]","max response [4, 6]","max response [4, 7]",Potency [5]
CC1CCC(C(C)C)[C@H](O)C1 (stereo not given in full),inactive,inactive,inactive,8.01% (inactive),-2.41%,-1.46%,inactive
"NCCCC(N)CC(=O)NCC1NC(=O)C(CO)NC(=O)C(N)CNC(=O)C(C2CCN=C(N)N2)NC(=O)/C(=C\NC(N)=O)NC1=O (stereo not drawn) (H-[Dap]S[Dap](ξβ3hOrn)[ΔAla(E,3-NHCONH2)][X1]; lactam 1-C; configuration not given here)",inactive,inactive,inactive,2.39% (inactive),15.4%,21.2%,inactive
O=c1cc(-c2ccccc2)oc2cc(O)c(O)cc12,inactive,inactive,inactive,-1.09% (inactive),-7.11%,-6.23%,inactive
CC(C)C1COc2cc3oc(=O)ccc3cc2O1 (stereo not given),inactive,inactive,inactive,9.84% (inactive),6%,13.7%,inactive
CC(=O)OC1CCC2(C)C3CC(=O)C4(C)C(CC5OC6(CCC(C)CO6)C(C)C54)C3CC[C@H]2C1 (stereo not given in full),inactive,inactive,inactive,5.04% (inactive),11.2%,17.7%,inactive
COc1ccccc1/C=C\C(=O)O,inactive,inactive,inactive,-2.1% (inactive),4.2%,4.2%,inactive
Nc1ncnc2c1[nH]c(=O)n2C1OC(CO)C(O)C1O (stereo not given),inactive,inactive,inactive,-0.198% (inactive),11.6%,24.7%,inactive
CC(=O)C1CCC2C3CC=C4CC(O)CC[C@@]4(C)C3CC[C@]12C (stereo not given in full),inactive,inactive,inactive,2.94% (inactive),11.3%,18.4%,inactive
COc1ccc2c(c1OC)OCC(c1ccc(OC)c(OC)c1OC)C2 (stereo not given),inactive,inactive,inactive,9.26% (inactive),12.7%,23.2%,inactive
CC(=O)OC1CC[C@@]2(C)C3=CC(=O)[C@]4(C)C(CC5OC6(OCC(C)CC6Br)C(C)C54)C3CC[C@H]2C1 (stereo not given in full),inactive,inactive,inactive,-8.55% (inactive),-17.7%,-20.5%,inactive
C=C1CCC(O)C/C1=C/C=C1\CCC[C@@]2(C)C(C(C)/C=C/C(C)C(C)C)CC[C@@H]12 (stereo not given in full),inactive,inactive,inactive,14.3% (inactive),33.4%,55.4%,inactive
O=C(/C=C/C(=O)Oc1ccccc1C(=O)O)Oc1ccccc1C(=O)O,inactive,inactive,inactive,7.98% (inactive),4.07%,13.2%,inactive
CC(=O)NC1C(O)C[C@@](O)(C(=O)O)OC1[C@@H](O)C(O)CO (stereo not given in full),inactive,inactive,inactive,3.62% (inactive),13.3%,18.3%,inactive
OCC1OC(n2cnc3c(Cl)nc(Cl)nc32)C(O)C1O (stereo not given),inactive,inactive,inactive,6.74% (inactive),16.5%,22.9%,inactive
Cc1cn(C2CCC(CO)O2)c(=O)[nH]c1=O (stereo not given),inactive,inactive,inactive,4.05% (inactive),13.1%,17.4%,inactive
[N-]=[N+]=NCC1OC(n2cnc3c(=O)[nH]c(N)nc32)C(O)C1O (stereo not given),inactive,inactive,inactive,4.07% (inactive),12.7%,19.1%,inactive
Nc1nc2[nH]c(=O)c(=O)[nH]c2c(=O)[nH]1,inactive,inactive,inactive,4.12% (inactive),1.82%,6.32%,inactive
CC(=O)/C(=C\c1ccccc1)CC(=O)O,inactive,inactive,inactive,9.42% (inactive),12.7%,23.6%,inactive
CC1C(=O)CCC2[C@]1(C)CCC1[C@]2(C)CC[C@@]2(C)C3CC(C)(C)CC[C@]3(C)CC[C@@]12C (stereo not given in full),inactive,inactive,inactive,2.51% (inactive),9.14%,14.3%,inactive
C=C(C)C1(O)OC(=O)C=C1OC (stereo not given),inactive,inactive,inactive,-0.62% (inactive),-1.24%,-2.01%,inactive
C=C(C)C1CC[C@]2(CO)CC[C@@]3(C)[C@H](CCC4[C@@]5(C)CCC(O)C(C)(C)C5CC[C@@]43C)C12 (stereo not given in full),inactive,inactive,inactive,-2.93% (inactive),-9.58%,-12.7%,inactive
COc1ccc(-c2cc(=O)c3c(O)cc(O[C@@H]4OC(COC5OC(C)C(O)C(O)[C@@H]5O)C(O)C(O)C4O)cc3o2)cc1 (stereo not given in full),inactive,inactive,inactive,5.1% (inactive),-4.97%,1.77%,inactive
Cn1c(=O)[nH]c2nc[nH]c2c1=O,inactive,inactive,inactive,5.61% (inactive),14%,22.4%,inactive
COC(=O)C1=CO[C@@H](O[C@H]2OC(CO)C(O)C(O)C2O)C2C1CC(O)C2C (stereo not given in full),inactive,inactive,inactive,6.73% (inactive),11.3%,19.4%,inactive
CC(=O)OCC(=O)[C@@]1(O)CCC2C3CCC4=CC(=O)CC[C@]4(C)C3C(O)C[C@]21C (stereo not given in full),inactive,inactive,inactive,7.11% (inactive),10.3%,18.3%,inactive
